Source: publication PMC12136788
Substitutions are numbered along the chain they refer to. Whole data set: some 5,800 sequences, median “enrichment r” near 0.54, cut for the highest 2% near 16. Only a selection was taken, and the highest values are over-represented in it overall.

B1: ENSG00000136451:be:win_2701|3pUTR|ENSG00000136451|bound_else_gene|NA|bound_elsewhere_windowed (ssRNA)
RNA: GGGAGUUCUACAGUCCGACGAUCUGUAAAUAUGGACAUCACUUUUUUUUUCUUUGAGAAAACACUUGUAUCAGCUUUGUGGUGUUUUCAGGGAGACAGCUGUCUGCAUUCCCUGUAGAAACCCAGCAAUGAUUAUGCACGUUGCAACAGAGGAUUGAGCAUCA
B2: chr8:73046310:73046411:+|3pUTR|ENSG00000147601|msi1|total|mutant (ssRNA)
RNA: GGGAGUUCUACAGUCCGACGAUCUUGUAUUCUUUAAGAACCUUAUUUUGAUAAAAUGUAAAUUUGUUGAACCCUGCCACAUUCCGUAUCCCCACCCCCAAAUCCUGUUCCAAUGAAAAAAUUAAAACCUGAUACGAAAAAAAACAACAGAGGAUUGAGCAUCA
B3: chr4:70820284:70820384:-|3pUTR|ENSG00000132463|msi1_unk|FALSE|overlapping (ssRNA)
RNA: GGGAGUUCUACAGUCCGACGAUCUGAACUGGUAUGGUUUGGCAGAAUAGUUUUAAAUUUUGCUGUAUUUGAUUACUUAGAGAUAGGAAUUUUUAAAAAUCAAAACAAAAAAUACCACAGCUUAGUGUAAAUGACAAUUUGGCGCAACAGAGGAUUGAGCAUCA
B4: chr8:25429562:25429664:-|3pUTR|ENSG00000104756|unk|total|mutant (ssRNA)
RNA: GGGAGUUCUACAGUCCGACGAUCAGAAAAGCACUCAUUUAACCGAUGCCGGGAAACCCGAUAUUGCUGCCUUUUGAAUGGGGCCGGGGGGUUUACCUGGUUUUAUGACCAGGCACCGUAUCUAUUAUAUUUGCUUUUAAACCGCAACAGAGGAUUGAGCAUCA
B5: ENSG00000152661:stop:overlap|stop_codon|ENSG00000152661|stop_codon|NA|stop_codon (ssRNA)
RNA: GGGAGUUCUACAGUCCGACGAUCCUUCAAGCAGAGCCAGCAGUCGUGCCAGCAGCAGACCUCGGCCUGAUGACCUGGAGAUCUAGAUACAGGCUUGAAAGCAUCAAGAUUCCACUCAAUUGUGGAGAAGAAAAAAGGUGCUGUCAACAGAGGAUUGAGCAUCA
B6: chr5:116443554:116446612:-|three_prime_utr|ENSG00000092421|control|control|control (ssRNA)
RNA: GGGAGUUCUACAGUCCGACGAUCCCGCCAGUGUUACAGCUUUCUGUUGCAGCAGAUAAAUGCCAUGUUGGGCAACUAUGUCAUAGAUUUCUGCUCCUCCUCUCUUUUAAUGAAAUAACGUGACCGUUAACGCAAGUAACUCUUCAACAGAGGAUUGAGCAUCA
B7: chr5:159157431:159157536:-|3pUTR|ENSG00000145860|unk|total|mutant (ssRNA)
RNA: GGGAGUUCUACAGUCCGACGAUCCAAAAAGUGUUUUUCAGACCUCGGUAUUCCUAAUGUGGGAUGUGACUUUAUUUUAUUUUCCGCCGCAAAUUUGGAUGCCGACUGACAGACACCGCUGAAUGUCUUAAUAAAUUUAAAUUUCAACAGAGGAUUGAGCAUCA
B8: chr4:42087128:42087229:+|3pUTR|ENSG00000014824|msi1|FALSE|unique (ssRNA)
RNA: GGGAGUUCUACAGUCCGACGAUCAUUUUGUAUAAUAUAGUUCAUACUGUGUCUGUGAGUUUCUUCAGUUACAAAUGGGCAUUUAGUAUAGUUAUAUUGACUAUAACAUGUAAGUAAAUAGCUUUCUACUGACCCUAAGUUAUCCAACAGAGGAUUGAGCAUCA
B9: chr8:140515610:140515764:+|3pUTR|ENSG00000104472|unk|FALSE|unique (ssRNA)
RNA: GGGAGUUCUACAGUCCGACGAUCUUUUGGAAUCAGUUCUUAUAAACAGCUCGAUUCAGUUUUAGCUAAAUUUAUAGUUUAGGUAGUAUGUUACAUUUGAAUUUUUGUCUUAAGAAAAGUUGACUGUUCAGAUAUUUUUCUACUCAACAGAGGAUUGAGCAUCA
B10: chr12:50748518:50748596:+|3pUTR|ENSG00000066084|msi1_unk|FALSE|overlapping (ssRNA)
RNA: GGGAGUUCUACAGUCCGACGAUCUCAAAUUCAAACUACAGUACUGUGUAAUUAUGUAUAAAGUUUUUUUAUUUAUUUGAAGUUAGACUAGAUAUACGUUUUUAAAUUUAACAUCUGGCUGGACAGUGUUCUAUUAACUCAUUGCAACAGAGGAUUGAGCAUCA
B11: ENSG00000124766:be:win_3651|3pUTR|ENSG00000124766|bound_else_gene|NA|bound_elsewhere_windowed (ssRNA)
RNA: GGGAGUUCUACAGUCCGACGAUCUCGCUAAAUAUAAUUGUUUUAGUCUUAUGGCAUGAUGAUAGCAUAUGUGUUCAGGUUUAUAGCUGUUGUGUUUAAAAAUUGAAAAAAGUGGAAAACAUCUUUGUACAUUUAAGUCUGUAUCAACAGAGGAUUGAGCAUCA
B12: chr5:159157431:159157536:-|3pUTR|ENSG00000145860|unk|FALSE|bound_elsewhere (ssRNA)
RNA: B7 RNA with C83U, C84A, C86U, C87A, C101U, C102A, C115U, C116A
B13: chr9:74692981:74693082:+|3pUTR|ENSG00000198963|unk|FALSE|unique (ssRNA)
RNA: GGGAGUUCUACAGUCCGACGAUCUUUUAUAUUACUUUAGAAUGUAAUAGGUUUUUGUCCUUAUUUUAUGUCCUGUAAAUUAUUAGUUCAAUACUGUUAGCAUUCCCGGAUAAUGCACACAUGAUUUCUGAAUGUUUUCUGUAACAACAGAGGAUUGAGCAUCA
B14: chr18:9400975:9401076:+|3pUTR|ENSG00000128791|msi1|FALSE|unique (ssRNA)
RNA: GGGAGUUCUACAGUCCGACGAUCUAUAAAAAUAGAUAAUGCUCUUGGACACAUUUUGUAUUAUUCAUGAUCUGAAUAGUAGUUAGUUAAAAGAUCAUUUGUAAUAUUAUGAUCAACUGUUAUAAAUUAAGGUCUUAAUACCUUCAACAGAGGAUUGAGCAUCA
B15: chr8:140515610:140515764:+|3pUTR|ENSG00000104472|unk|total|mutant (ssRNA)
RNA: B9 RNA with U62C, A63C, U74C, A75C, U79C, A80C, U83C, A84C
B16: chr20:59325757:59325866:+|3pUTR|ENSG00000124205|unk|total|mutant (ssRNA)
RNA: GGGAGUUCUACAGUCCGACGAUCUUAUGUGGAUCUGUUCAAAGCCGUCACUGUAUAUACGUACCGAGAGGCCGACCGGCCGGCCGAUUUUAAAUUGCAUUCUGAAUACAAACUCAUACUCCUCCGAGCUUGAAUUACAUUUUUCAACAGAGGAUUGAGCAUCA
B17: chr18:9400975:9401076:+|3pUTR|ENSG00000128791|msi1|total|mutant (ssRNA)
RNA: B14 RNA with U32C, A33C, U76C, A77C, U79C, A80C, U83C, A84C
B18: chr20:59325757:59325866:+|3pUTR|ENSG00000124205|unk|FALSE|unique (ssRNA)
RNA: GGGAGUUCUACAGUCCGACGAUCUUAUGUGGAUCUGUUCAAAGUAGUCACUGUAUAUACGUAUAGAGAGGUAGAUAGGUAGGUAGAUUUUAAAUUGCAUUCUGAAUACAAACUCAUACUCCUUAGAGCUUGAAUUACAUUUUUCAACAGAGGAUUGAGCAUCA
B19: chr5:14398947:14399058:+|CDS|ENSG00000038382|unk|total|mutant (ssRNA)
RNA: GGGAGUUCUACAGUCCGACGAUCCCCAAAAACCUUAAUUCGAAAGGGUCGAGAACGGCAUCUCUUCCUUUUUGAAAUGUCCUCCGUAUUCCGUAAAGAAGUGAAAGAUUCCAGUGGGAGAAGCAAGUACCUUUAUAAAAGCAACAACAGAGGAUUGAGCAUCA
B20: chr1:206903316:206905147:-|three_prime_utr|ENSG00000162894|control|control|control (ssRNA)
RNA: GGGAGUUCUACAGUCCGACGAUCUCUGUGCCCUGAGCAUGGCUCUGCCCCCAGGUCGUCUUGCACACCUUGGCAGCCCCCUGUAGUUGACAGGUAAGCUGUAGGCAUGUAGAGCAAUUGUCCCAAUGCCACUUGCUUCCUUUCCAACAGAGGAUUGAGCAUCA
B21: chr3:31657911:31664018:-|three_prime_utr|ENSG00000144645|control|control|control (ssRNA)
RNA: GGGAGUUCUACAGUCCGACGAUCGGGUUUUUCUUGCUGAGCCCCCAAGACUGGAUAAAUACCAGGCAGGGGAAGGGAUGGACUAGGGCAGCUCGGUUCUGACUCCAGCUUUGGACAAGGCUUCAGGACAGGUUUUCUGCCACACAACAGAGGAUUGAGCAUCA
B22: chr2:190659421:190659522:+|CDS|ENSG00000138386|unk|FALSE|unique (ssRNA)
RNA: GGGAGUUCUACAGUCCGACGAUCAGAGACUGGGUCACAAACCCUGGGCUUUUCAAUCAGCCACUGACUUCCCUUCCUGUCAGUAGCAUACCCAUCUAUAAAUUACCAGAGGGAUCACCAACAUGGCUGGGAAUAUCCUGCAGUCAACAGAGGAUUGAGCAUCA

What follows are binders tested against MSI1 full-length (mouse, UniProt Q61474 1-362) (assay: nsRBNS (natural sequence RNA bind-n-seq); RBNS binding buffer (assumed for nsRBNS): 25 mM Tris pH 7.5, 150 mM KCl, 3 mM MgCl2, 0.01% Triton X-100, 500 ug/ml BSA, 20 U/ml SUPERase-In, 4 C; UNK is unkempt and MSI1 is Musashi-1; names of the RNAs are library labels; protein concentration not given here; high values mean tight binding).
Sequence of MSI1 full-length (Q61474 whole entry): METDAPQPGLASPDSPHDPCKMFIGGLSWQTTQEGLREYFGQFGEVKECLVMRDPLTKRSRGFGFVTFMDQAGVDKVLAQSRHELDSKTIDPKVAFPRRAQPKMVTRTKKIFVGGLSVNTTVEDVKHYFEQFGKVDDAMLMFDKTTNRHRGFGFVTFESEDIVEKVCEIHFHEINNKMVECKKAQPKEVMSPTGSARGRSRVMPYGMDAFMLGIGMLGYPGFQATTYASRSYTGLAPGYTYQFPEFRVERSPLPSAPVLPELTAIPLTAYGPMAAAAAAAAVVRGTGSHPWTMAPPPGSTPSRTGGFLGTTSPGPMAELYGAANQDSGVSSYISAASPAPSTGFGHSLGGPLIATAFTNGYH

Binder | binding signal [enrichment R]
B1 | 0.266
B2 | 2.83
B3 | 4.91
B4 | 0.472
B5 | 0.49
B6 | 0.417
B7 | 0.361
B8 | 2.94
B9 | 69.1
B10 | 5.2
B11 | 2.43
B12 | 23.3
B13 | 2.02
B14 | 24
B15 | 0.336
B16 | 0.342
B17 | 0.599
B18 | 20.2
B19 | 0.383
B20 | 0.397
B21 | 0.515
B22 | 0.584
